According to PubChem BioAssay (NCATS):
Inconclusive results are not listed. Calls of active or inactive are those of the source. The call rests on the fitted dose curve; in most records, active means well fitted curve in the direction sought with a large enough effect; inconclusive means small, poorly fitted or top-dose-only effect, or effect the other way, or another doubt; inactive means no such curve, though single readings can be large or run the other way. Numbered stars: 1 amine (or outer) side, 2 acyl side, 3 side chain; on linkers, the order of the positions; unused ones are H or OH. Bridge positions count the residues as written; N and C are the ends. Square brackets hold non-standard residues; d marks the D form. Peptide text beside a SMILES is read from it. ξ: configuration not given here. Phe(3R-OH) = O=C([C@@H](N[*:1])[C@H](O[*:3])c1ccccc1)[*:2]; NMeTrp(4-OMe) = CN[C@@H](Cc1c[nH]c2cccc(OC)c12)C(=O)O; ξThr(3R)(O-yl) = C[C@@H](O[*:3])C(N[*:1])C(=O)[*:2]; NMeThr(3ξ) = CN[C@H](C(=O)O)C(C)O; NMeL = CN[C@@H](CC(C)C)C(=O)O; NMeV = CN[C@H](C(=O)O)C(C)C; ξIle = CC[C@H](C)C(N)C(=O)O; ξV = CC(C)C(N)C(=O)O

Experiment: DH5-alpha competent E. coli microbial cell viability qHTS against the NCATS CANVASS Library (AID 1347377); on viability signal change, negative = cytotoxic: 0% is about no effect
Conditions: BacTiter-Glo ATP luminescence, overnight; series mostly up to 46.1 µM; viability signal change, negative = cytotoxic: at the top concentration
Source text: Natural products and their derivatives continue to be wellsprings of nascent therapeutic potential. However, many laboratories have limited resources for biological evaluation, leaving their previously isolated or synthesized compounds largely or completely untested. To address this issue, the Canvass library of natural products was assembled (https://tripod.nih.gov/canvass), in collaboration with academic and industry researchers, for quantitative high-throughput screening (qHTS) across a diverse set of cell-based and biochemical assays. The pure (>85% purity by liquid chromatography/mass spectrometry [LC/MS]) Canvass library of 346 natural products were submitted by 45 academic laboratories and companies around the world. We collected pure natural products to circumvent deconvolution and structure elucidation due to time and resource limitations. The library was formatted into 1536-well plates and evaluated in 50 qHTS (in an 11-pnt concentration series) bioassays with broad scope of disease-relevant mechanisms. The resulting data set from 50 different assays was then systematically analyzed to identify overall trends and specific natural products with interesting biological activities. Reported herein are the results of each individual qHTS and their corresponding assay protocol. The BacTiter-Glo microbial cell viability assay is a homogeneous method for determining the number of viable bacterial cells in culture based on quantitation of the ATP present. ATP is an indicator of metabolically active cells. The homogeneous assay procedure involves adding a single reagent (BacTiter-GloTM Reagent) directly to bacterial cells in medium and measuring luminescence. National Center for Advancing Translational Sciences (NCATS), Rockville, MD National Institute of Health (NIH), Bethesda, Maryland
DH5-alpha competent E.coli cytotoxicity protocol: 1. In a 1536 well, tissue culture treated white solid bottom plates (Greiner Bio-One North America), 5 uL of DH5-alpha competent E. coli suspension (0.9 OD culture diluted 0.2 OD) was dispensed into columns 1, 2, and 5-48 using the Multidrop Combi dispenser (Thermo Fisher Scientific). 2. Controls and compounds were pin transferred (~23 nL volume) to the assay plates via Wako Pin-tool (Wako Automation, Richmond VA) equipped with a 1536 pin head. The compounds were transferred to columns 5-48 resulting in a final concentration ranging from 0.17nM to 92uM. Daunomycin was used as a control in various concentrations (1mM working concentration; 1:2 dilution; 16 points; n=2; column 2, rows) for a final concentration range of 0.2 nM to 9.2 uM. 3. The assay plates were incubated overnight at 37C, 5% CO2, 95% humidity. 4. 2.5 uL of BacTiterGlo solution (Promega) was then added to the assay plates (column 1-48, rows 1-32). The assay plates were incubated at room temperature for 20 min. 5. Luminescence signal was acquired via the ViewLux plate reader using a clear emission filter, 2 second exposure and 2x binning settings.

Compound	viability signal change, negative = cytotoxic	outcome
COc1cc(/C=C/C(=O)O)ccc1O	8.16% (inactive)	–
CCC1=C2CCCN3C(=O)O[C@H]([C@H]1OC(C)=O)[C@H]23	7.1% (inactive)	–
COc1ccc(/C=C2\COc3cc(O)ccc3C2=O)cc1	-1.45% (inactive)	–
C/C1=C\CC(=O)/C=C/C=C\c2csc(n2)[C@@H](C)NC(=O)C[C@@](S)([C@@H](C)C(=O)O)CC1	12.7% (inactive)	–
CC(C)=CCC/C(C)=C/Cc1c(O)c(CC=C(C)C)c(O)c2c(=O)c3cc(O)ccc3oc12	10.5% (inactive)	–
O=C(O)CC1OCc2c(O)cccc21 (stereo not given)	4.71% (inactive)	–
CC1=CC[C@@]2(C[C@@H]1O)[C@@H](C(=O)O)CC[C@H]2C(C)C	3.7% (inactive)	–
COc1cc(/C=C2/C(=O)N(c3ccc(O)cc3C(=O)O)[C@H](c3ccc(O)c(OC)c3)C2C(=O)Nc2ccc(O)cc2C(=O)O)ccc1O (stereo not given in full)	13.2% (inactive)	–
O=C(O)Cc1c[nH]c2ccccc12	–	inactive
O=Cc1ccc2n1C[C@@]1(C[C@H](O)[C@@H](CO)O1)OC2	–	inactive
CN1C(=O)C2C(N=CN2C)N(C)C1=O (stereo not given)	2.36% (inactive)	–
O=Cc1ccc2n1C[C@@]1(C[C@H](O)[C@H](O)CO1)OC2	–	inactive
COc1ccc([C@@H]2c3cc(OC)c(OC)cc3C(=O)C(C)C2C)cc1OC (stereo not given in full)	13% (inactive)	–
CC[C@@H]1C[C@@]2(CC)OC(=O)[C@@]3(CC)OC(=O)[C@@H]1[C@@H]23	–	inactive
C=C(C)C(=O)O[C@H]1C[C@H](C)[C@@H](OC(C)=O)CC[C@@]2(C)O[C@@H]2[C@H]2OC(=O)C(COC(C)=O)=C12	13.2% (inactive)	–
C=CC(C)(C)C(=O)[C@@H](C)[C@@H]1CC[C@](C)(C=C)O1	4.13% (inactive)	–
CCCCCCCCCCCCCCC[C@H](O)C[C@@H](O)C[C@@H](O)C[C@@H](O)C[C@@H](O)C[C@H]1CC=CC(=O)O1	11.1% (inactive)	–
CC(=O)O[C@H]1CC[C@@]2(C)C(CC[C@]3(C)C2CC=C2C4CC(C)(C)CC[C@]4(C)CC[C@]23C)C1(C)C (stereo not given in full)	7.23% (inactive)	–
CO[C@H]1/C=C/CC[C@@H](S[C@@H]2O[C@H](CO)[C@@H](O)[C@H](O)[C@H]2O)CC(=O)O[C@@H](/C(C)=C/[C@H](C)C(=O)CCCC2CC(=O)NC(=O)C2)[C@@H](C)[C@@H]1O	23.9% (inactive)	–
C[C@H]1C[C@@H]([C@@H]2CC[C@]34O[C@H](CC[C@@]35C[C@H](C)C(=O)O5)CN24)OC1=O	21.3% (inactive)	–

Compound	viability signal change, negative = cytotoxic	outcome
C[C@@H]1C(=O)[C@]23CC[C@H]1C[C@]21O[C@H]2C(C)(C)C=CC(=O)[C@]23COC1=O	5.9% (inactive)	–
C=C1C[C@@]23C=CC(=O)[C@@](C)(CCCC(C)C(=O)O)[C@@H]2C[C@@H]1CC3 (stereo not given in full)	2.92% (inactive)	–
Oc1ccc([C@H]2Oc3ccc(/C=C/c4cc(O)cc(O)c4)cc3C2c2cc(O)cc(O)c2)cc1 (stereo not given in full)	33.2% (inactive)	–
C=C1/C=C\C(CCC)=C\c2csc(n2)C(C)NC(=O)C[C@@]2(CC(=O)O)CCC(=C)[C@H](C1)S2 (stereo not given in full)	7.48% (inactive)	–
CC1(C)CCC[C@]2(C)[C@@H]1CC[C@@]13C[C@@H](CC[C@H]12)C(C)(O)C3 (stereo not given in full)	1.68% (inactive)	–
CO[C@@H]1[C@H](O)[C@@H](C)O[C@@H](OC[C@H]2/C=C/C=C/C(=O)C(C)C[C@H](C)C(O[C@@H]3O[C@H](C)CC4(OC(=O)O[C@@H]4C)C3O)[C@@H](C)/C=C/C(=O)OC2C)[C@@H]1OC (stereo not given in full)	7.9% (inactive)	–
C=C1[C@H]2CC[C@@]3(C=CC(=O)[C@@](C)(CCC(=O)Nc4c(O)ccc(C(=O)O)c4O)C3C2)[C@H]1O (stereo not given in full)	24.2% (inactive)	–
CS/C=C/C(N)=O	25.6% (inactive)	–
O=C(O)CC1OC(=O)c2c(O)cccc21 (stereo not given)	–	inactive
CC1C(=O)C23CCC1C[C@]21O[C@@H]2C(C)(C)C=CC(=O)[C@@]23COC1=O (stereo not given in full)	11.6% (inactive)	–
O=C1CC(c2cc(O)cc(O)c2)Oc2cc(O)ccc21 (stereo not given)	–	inactive
C=C(NC(=O)c1csc(-c2nc3c(cc2O)-c2nc(cs2)C(=O)NC(C(C)O)C(=O)N/C(=C(\C)O)c2nc(cs2)C(=O)NC2c4nc(cs4)C(=O)NC(COC(=O)c4c5c6c(cccc6n4O)COC(=O)[C@@H](OC4C[C@](C)(O)[C@H](N(C)C)[C@H](C)O4)C2OC5)c2nc-3cs2)n1)C(N)=O (stereo not given in full)	9.86% (inactive)	–
C[C@@H]1O[C@@H](O[C@@H]2[C@@H](O)[C@H](O[C@@H]3[C@@H](O)[C@@H](O)C(O[C@H]4[C@H](OC(=O)[C@]56CCC(C)(C)C[C@H]5C5=CCC7[C@@]8(C)C[C@H](O)[C@H](O[C@@H]9C[C@H](CO)[C@@H](O)[C@H](O)[C@H]9O)[C@@](C)(CO)C8[C@H](O)C[C@@]7(C)[C@]5(C)CC6)OC[C@H](O)[C@@H]4O)O[C@H]3C)OC[C@H]2O)[C@H](O)[C@H](O)[C@H]1O (stereo not given in full)	24.2% [at 27.5 µM] (inactive)	–
COc1ccc2cc(NC(=O)C3=NO[C@H]4[C@H](O)C=C[C@@H](Cl)[C@@]4(O)C3)c(=O)oc2c1OC	–	inactive
CC1(C)[C@H](Br)CC[C@]23C[C@]4(C)C(=O)CC12C[C@H]34	–	inactive
CC[C@H](C)C(NC(=O)[C@@H](NC)C(C)C)C(=O)NC1C(=O)N(C)[C@@H](C(C)O)C(=O)N[C@@H](C(C)C)C(=O)N(C)[C@@H](CC(C)C)C(=O)NC(C(C)C)C(=O)N(C)[C@@H](C(C)C)C(=O)N(C)[C@@H](Cc2c[nH]c3cccc(OC)c23)C(=O)N[C@@H](C(C)C)C(=O)N[C@@H]([C@H](O)c2ccccc2)C(=O)N[C@@H](C(C)C)C(=O)O[C@@H]1C (stereo partly drawn) (H-[NMeV][ξIle][ξThr(3R)(O-yl)][NMeThr(3ξ)]V[NMeL][ξV][NMeV][NMeTrp(4-OMe)]V[Phe(3R-OH)]V; ester 3-C)	7.54% (inactive)	–
O=C1C[C@@H](c2ccc(O)c(-c3c(O)cc(O)c4c3O[C@H](c3ccc(O)cc3)CC4=O)c2)Oc2cc(O)cc(O)c21	10.9% [at 27.5 µM] (inactive)	–
CC1=CC2=C[C@H](C)C[C@@]23OC(=C(C)C3=O)CC(C)(C)/C=C/C1=O	8.91% (inactive)	–
CC1(C)CC[C@]2(C(=O)O)CC[C@]3(C)C(=CC[C@@H]4[C@@]5(C)C[C@@H](O)[C@H](O)C(C)(C)[C@@H]5CC[C@]43C)[C@@H]2C1	6.4% (inactive)	–
CC(C)(Br)[C@@H](Cl)C[C@H](Br)[C@](C)(Cl)/C=C/Br	12.8% (inactive)	–
